VP16 counter: VP16 counterscreen qHTS for inhibitors of ROR gamma transcriptional activity; Drosophila S2 Gal4-VP16 UAS-luciferase, luminescence, 20 h; Potency, µM (titrated, usually from 53.6 µM), for inactives: at the top dose activity, negative = inhibition, usual class: inhibitors; 3.5% of 310,000 active;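 further: Gal4-VP16 expression switched on by copper sulfate through the metallothionein promoter; nearly all actives have a fitted effect of over 50% in size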
RORg inh: qHTS for inhibitors of ROR gamma transcriptional activity | Nuclear receptor ROR-gamma (Mus musculus), P51450 | Drosophila S2 Gal4-RORgamma UAS-luciferase reporter, 20 h | Potency, µM (top dose mostly 53.6 µM), inactives show at the highest dose activity change, negative = inhibition, most hits filed as inhibitors | 5.4% of 310,000 active | AID 2551, 2010; further: nearly all actives have a fitted effect of over 60% in size
Target sequence (P51450 whole entry, looked up, the tested form may be a part): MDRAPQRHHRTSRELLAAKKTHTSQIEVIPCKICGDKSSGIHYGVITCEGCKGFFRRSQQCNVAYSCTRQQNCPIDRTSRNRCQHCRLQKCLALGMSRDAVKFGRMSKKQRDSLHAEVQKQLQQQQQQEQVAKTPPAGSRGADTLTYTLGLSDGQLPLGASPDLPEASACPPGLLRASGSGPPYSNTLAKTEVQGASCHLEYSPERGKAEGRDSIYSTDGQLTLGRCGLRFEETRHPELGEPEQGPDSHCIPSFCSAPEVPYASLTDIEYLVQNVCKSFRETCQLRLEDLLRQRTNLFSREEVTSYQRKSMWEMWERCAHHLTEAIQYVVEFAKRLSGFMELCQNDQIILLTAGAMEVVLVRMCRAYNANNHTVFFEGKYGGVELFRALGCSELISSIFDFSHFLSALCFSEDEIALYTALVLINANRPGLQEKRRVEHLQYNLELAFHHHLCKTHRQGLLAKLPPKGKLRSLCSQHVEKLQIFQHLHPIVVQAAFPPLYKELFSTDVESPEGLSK
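A Gal4/UAS one-hybrid system in insect cells: metallothionein-promoter Gal4–ROR gamma fusion plus Photinus luciferase reporter. Copper sulfate 700 uM final, 20 hr ambient incubation, luminescent detection after 10 min with reagent.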
Sfp PPTase inh: qHTS Assay for Inhibitors of Bacillus subtilis Sfp phosphopantetheinyl transferase (PPTase); 4'-phosphopantetheinyl transferase ffp (Bacillus subtilis), Q9F4F7; Biochemical Sfp PPTase activity, qHTS; Potency, µM, for the others: largest response in the series, negative = inhibition, most hits filed as inhibitors; 3.5% of 310,000 active; AID 1490, 2009;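 further: the enzyme is Sfp with the accession as filed and its product quenches rhodamine fluorescence; 0% = enzyme reaction without inhibitor and -100% = no enzyme wells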
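Fluorescence-quenching assay with 15 nM Sfp, 5 uM rhodamine-CoA and 12.5 uM BHQ-2-labelled ybbR peptide in pH 7.6 Hepes/MgCl2 buffer. Enzyme was pre-incubated with compound for 15 min at room temperature. Rate was taken from the 30-min fluorescence change (525/598 nm).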
PLK1 PBD inh: qHTS for Inhibitors of PLK1-PDB (polo-like kinase 1 - polo-box domain): Primary Screen; Plk1 PBD binding of FITC phosphopeptide, fluorescence polarization; Potency, µM, inactives show max response, negative = inhibition, actives largely listed as inhibitors; 2.8% of 360,000 active; further: series mostly up to about 57 µM; nearly all actives have a fitted effect of over 65% in size
ALDH1A1 block: qHTS Assay for Inhibitors of Aldehyde Dehydrogenase 1 (ALDH1A1); Purified ALDH1A1, NADH fluorescence, propionaldehyde substrate; AID 1030, 2008; Potency, µM (doses to about 75.3 µM), without a hit: at the top dose activity, negative = inhibition, most hits filed as inhibitors; 7.3% of 220,000 active; active means well fitted inhibition curve with a large enough effect, not every such curve was filed as active; inconclusive means small, poorly fitted or top-dose-only effect, or another doubt; inactive means no such curve, though single readings can be large or run the other way;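 further: plate controls were no enzyme wells and a reference inhibitor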
An asterisk follows results filed as active; ? = inconclusive; nt = not tested or not shown; ! = not confirmed by another sample; [ ] = remark or other dose. Sampled rows, rich in hits. Any-hit rate of the full collection: about 12%. Unless noted, the call rests on the fitted dose curve; in most records, active means well fitted curve in the direction sought with a large enough effect; inconclusive means small, poorly fitted or top-dose-only effect, or another doubt; inactive means no such curve, though single readings can be large; an effect the other way counts as inactive or inconclusive. Unless noted, on the % scale 0 is the no-effect control and ±100 the full control effect; potency means the concentration at half of the fitted maximal effect.

SMILES | VP16 counter | RORg inh | Sfp PPTase inh | PLK1 PBD inh | ALDH1A1 block
COc1ccc(CCN2CC(C(=O)NCCc3ccc(F)cc3)CCC2=O)cc1 (stereo unspecified) | -9.9% | 18.3% | 13.2% | -13.5% | nt
O=S(=O)(Nc1cccc2ccccc12)c1ccccc1 | -0.7% | 1.0% | 10.3% | 2.9% | nt
C=CCSC1=N/C(=C\c2ccc(C(=O)O)cc2)C(=O)S1 | 4.0% | -7.1% | 39.8µM* | -16.4% | 3.55µM*
O=C(Nc1nnc(SCC(=O)N2CCCc3ccccc32)s1)c1ccccc1 | ? | 6.31µM* | 22.7% | -2.2% | 11.9%
Cc1ccccc1CN1C(=O)C(O)(CC(=O)c2ccncc2)c2ccccc21 (stereo unspecified) | 1.2% | -0.7% | 5.9% | -9.6% | 0.112µM*
COc1ccc(NC2=NCC(Cc3ccc(Br)cc3)S2)cc1 (stereo unspecified) | 3.55µM* | ? | -1.3% | -15.4% | -4.5%
C#CCOCCOCCOCCNc1nc(N2CCN(C(=O)[C@H](Cc3ccc(O)cc3)n3cc([C@@H](N)C(C)CC)nn3)CC2)nc(N2CCN(C(=O)[C@H](Cc3cc4ccccc4[nH]3)n3cc([C@@H](N)C(C)CC)nn3)CC2)n1 (stereo partly specified) | -22.4% | -6.6% | -29.4% | -11.1% | -3.3%
Cn1cc(/C=C2\SC(=O)N(c3ccccc3)C2=O)c2ccccc21 | 29.2% | 10.9% | -21.8% | -2.1% | 15.7%
COC(=O)c1ccc(CN2CCc3ccccc32)cc1 | 0.7% | 20.7% | 4.0% | -8.4% | nt
COC(=O)c1ccc(CC(=O)c2ccc(O)cc2O)o1 | 9.0% | 0.6% | -29.9% | 4.8% | ?
[O][C@H]1[C@@H](O)[C@@H](CO)O[C@@H](O[C@@H]2[C@@H]3OC[C@H]2O[C@H](O[C@@H]2[C@@H](O)[C@H](C[C@@H]4[C@@H]5OC[C@H]4O[CH][C@@H]5O)O[C@H](CO)[C@@H]2OS(=O)(=O)O)[C@@H]3OS(=O)(=O)O)[C@@H]1O | -5.6% | 0.9% | 4.6% | nt | 5.9%
COc1cc(/C=N/Nc2nn3cnnc3c3ccccc23)ccc1O | -28.4% | -33.6% | 39.8µM* | 2.3% | -8.3%
COC(C(C)/C=C/CC(=O)OCCCc1ccccc1)C1CCCCC1 (stereo unspecified) | -5.9%[10 µM] | -4.6%[10 µM] | 5.9% | nt | 7.8%[13.5 µM]
CC(=O)Oc1c(-c2ccco2)oc2ccccc2c1=O | ? | 12.6µM* | 15.2% | -9.3% | ?
CCN(CC)c1ccc2cc(-c3nc4ccccc4[nH]3)c(=O)oc2c1 | -6.7%[0.365 µM] | 2.82µM* | 8.6% | 26.7µM* | 8.2%
Cc1n[nH]c(=S)n1/N=C/c1ccccc1OCc1ccc(Cl)cc1 | ? | 4.47µM* | 50.1µM* | -14.3% | -6.2%
CN(C)NC(=S)NC1CC2CCC1C2 (stereo unspecified) | 12.6µM* | 5.62µM* | -13.0% | 2.2% | nt
CC1(C(=O)NCc2ccc(Cl)cc2)CCN1C(=O)Cc1ccc(Cl)cc1Cl (stereo unspecified) | nt | nt | nt | -0.5% | nt
Fc1ccc(NC(=S)NN=C2CCCCCC2)cc1 | 17.8µM* | 4.47µM* | -29.3% | -1.5% | ?
Cc1snc(SCC(=O)c2ccc(Cl)cc2)c1C#N | -19.3% | ? | 28.2µM* | 21.2µM* | 20µM*
OC(c1ccc(F)c(F)c1)c1nc(-c2csc3ccccc23)cs1 (stereo unspecified) | nt | nt | nt | -2.5% | nt
COc1ccc(C(=O)NCC(=O)OCC(=O)Nc2cc([N+](=O)[O-])ccc2F)cc1 | 0.1% | 0.1% | 11.0% | -18.7% | 1.58µM*
O=C1C(=Cc2cccs2)Oc2ccccc21 | nt | nt | nt | 1.2% | nt
COc1ccc2[nH]c3c(c2c1)CCNC3=O | -7.0% | 13.2% | -10.9% | nt | ?
COc1ccc(S(=O)(=O)c2c(O)c3ccc(C(=O)Nc4cccc(F)c4)cc3[nH]c2=O)cc1 | -6.8% | 2.4% | 29.4% | -11.3% | nt
SMILES | VP16 counter | RORg inh | Sfp PPTase inh | PLK1 PBD inh | ALDH1A1 block
Brc1ccc(-n2cc(-c3ccccc3)c3c(NN4CCOCC4)ncnc32)cc1 | ? | 6.31µM* | 4.6% | -13.6% | 1.7%
COc1ccc(C2/C=C\CN(C(=O)C3CC3)C(Cc3ccccc3)C(=O)N2Cc2ccc(F)cc2)cc1 (stereo unspecified) | ? | 10µM* | 11.8% | nt | nt
CCCNc1nc(Nc2ccc(C)c(Cl)c2)c2cnn(C)c2n1 | -29.7% | 13.0% | 6.6% | -1.3% | nt
CC(C)NC(=S)NC(=O)c1ccc(-c2ccccc2)cc1 | 3.16µM* | 2.51µM* | -20.2% | -2.0% | ?
Cn1c(O)c(N=NC(=S)Nc2ccccc2F)c2cc(S(=O)(=O)N3CCOCC3)ccc21 | 2µM* | 0.316µM* | 21.7% | -6.3% | -5.9%
CC(=O)c1cccc(NC(=S)NC(=O)C(C)C)c1 | -0.9% | 12.6µM* | 7.3% | -1.7% | 6.5%
C=C1CCc2c([nH]c3ccc(OCC(C)C)cc23)C1=O | ? | 14.1µM* | -7.7% | -7.0% | nt
Cc1cc(C)c2[nH]c(=O)c(C(c3nnnn3C(C)(C)C)N3CCN(C(=O)c4ccco4)CC3)cc2c1 (stereo unspecified) | -3.3% | 13.3% | 17.8µM* | -14.1% | ?
CCOC(=O)c1c(COc2ccccc2)oc2ccc(O)cc12 | -3.0% | 3.0% | -18.7% | 0.4% | -4.8%
COc1ccccc1C(C(=O)c1ccccc1)c1ccc(O)cc1 (stereo unspecified) | nt | nt | nt | 5.1% | nt
CC1CCc2sc(-c3n[nH]c(=S)o3)cc2C1 (stereo unspecified) | ? | ? | -23.6% | -13.1% | ?
CCOC(=O)N1CCN(C(=O)c2ccc(SC)cc2OC)CC1 | 0.1% | -8.7% | 16.6% | 4.0% | 7.8%
CCCn1c(C(C)NC(C)=O)nc2ccccc21 (stereo unspecified) | -12.5% | -13.4% | 7.7% | 4.1% | 3.8%
Cc1cc(C)c(-n2c(SCc3nc4ccccc4s3)n[nH]c2=O)c(C)c1 | 3.16µM* | ? | 4.4% | -0.3% | nt
Cc1ccc(S(=O)(=O)Nc2cc(S(=O)(=O)c3ccc(C)cc3)c(O)c3cccnc23)cc1 | 12.8% | -15.7% | -21.2% | nt | nt
Cc1ccc(CNC(=O)CSCc2cccc(F)c2)cc1 | -2.3% | 14.1% | 12.0% | 21.2µM* | ?
CCN=C1NN=C(c2cc(C)n(CCc3ccccc3)c2C)CS1 | -2.2% | 0.0% | 50.1µM* | -20.5% | ?
NCCCCCCCCCCNS(=O)(=O)c1cccc2c(Cl)cccc12 | 31.6µM* | ? | 50.1µM* | nt | -5.8%
CCCCCc1cc(=O)oc2c(C(CCN3CCCC(C)C3)c3ccc(N(C)C)cc3)c(OC)cc(OC)c12 (stereo unspecified) | -4.1% | -10.7% | 56.2µM* | 1.4% | nt
O=C(Nc1c2c(nn1-c1ccccc1)CS(=O)C2)c1ccc(Br)o1 (stereo unspecified) | 0.0% | -4.7% | 16.0% | -4.6% | nt
O=C(NCc1cccnc1)/C(=C/c1ccc(-c2ccc(Cl)cc2)o1)S(=O)(=O)c1ccccc1 | 20µM* | ? | -12.0% | ? | ?
NC(=S)NNc1ccc(Cl)c(Cl)c1 | 10µM* | 6.31µM* | 3.16µM* | ? | nt
C=C1CC[C@H](O)C/C1=C/C=C1\CCC[C@]2(C)C([C@H](C)CC[C@@H](O)C(C)(C)O)CC[C@@H]12 (stereo partly specified) | nt | nt | 27.9% | nt | 0.8%

High-throughput results from PubChem BioAssay.
